Calls of active or inactive are those of the source.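 The calls were made as follows, unless noted: active = mean inhibition over 43.08%, the solvent-only control mean plus 3 SD; inactive = the rest.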
Assays:
[1] = target: Nuclear receptor coactivator 3 (Homo sapiens) (UniProt Q9Y6Q9); test: SRC3 coactivator transcriptional activity inhibitors, confirmation, cell-based, luminescence, quadruplicate (AID 588792); conditions: HEK293 GAL4-SRC3 luciferase reporter, at 3.6 µM, hits give high values;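 also: 0% = DMSO treated cells and 100% = gossypol at 36 µM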
Sequence of Nuclear receptor coactivator 3 (Homo sapiens) (Q9Y6Q9 whole entry, looked up, the tested form may be a part): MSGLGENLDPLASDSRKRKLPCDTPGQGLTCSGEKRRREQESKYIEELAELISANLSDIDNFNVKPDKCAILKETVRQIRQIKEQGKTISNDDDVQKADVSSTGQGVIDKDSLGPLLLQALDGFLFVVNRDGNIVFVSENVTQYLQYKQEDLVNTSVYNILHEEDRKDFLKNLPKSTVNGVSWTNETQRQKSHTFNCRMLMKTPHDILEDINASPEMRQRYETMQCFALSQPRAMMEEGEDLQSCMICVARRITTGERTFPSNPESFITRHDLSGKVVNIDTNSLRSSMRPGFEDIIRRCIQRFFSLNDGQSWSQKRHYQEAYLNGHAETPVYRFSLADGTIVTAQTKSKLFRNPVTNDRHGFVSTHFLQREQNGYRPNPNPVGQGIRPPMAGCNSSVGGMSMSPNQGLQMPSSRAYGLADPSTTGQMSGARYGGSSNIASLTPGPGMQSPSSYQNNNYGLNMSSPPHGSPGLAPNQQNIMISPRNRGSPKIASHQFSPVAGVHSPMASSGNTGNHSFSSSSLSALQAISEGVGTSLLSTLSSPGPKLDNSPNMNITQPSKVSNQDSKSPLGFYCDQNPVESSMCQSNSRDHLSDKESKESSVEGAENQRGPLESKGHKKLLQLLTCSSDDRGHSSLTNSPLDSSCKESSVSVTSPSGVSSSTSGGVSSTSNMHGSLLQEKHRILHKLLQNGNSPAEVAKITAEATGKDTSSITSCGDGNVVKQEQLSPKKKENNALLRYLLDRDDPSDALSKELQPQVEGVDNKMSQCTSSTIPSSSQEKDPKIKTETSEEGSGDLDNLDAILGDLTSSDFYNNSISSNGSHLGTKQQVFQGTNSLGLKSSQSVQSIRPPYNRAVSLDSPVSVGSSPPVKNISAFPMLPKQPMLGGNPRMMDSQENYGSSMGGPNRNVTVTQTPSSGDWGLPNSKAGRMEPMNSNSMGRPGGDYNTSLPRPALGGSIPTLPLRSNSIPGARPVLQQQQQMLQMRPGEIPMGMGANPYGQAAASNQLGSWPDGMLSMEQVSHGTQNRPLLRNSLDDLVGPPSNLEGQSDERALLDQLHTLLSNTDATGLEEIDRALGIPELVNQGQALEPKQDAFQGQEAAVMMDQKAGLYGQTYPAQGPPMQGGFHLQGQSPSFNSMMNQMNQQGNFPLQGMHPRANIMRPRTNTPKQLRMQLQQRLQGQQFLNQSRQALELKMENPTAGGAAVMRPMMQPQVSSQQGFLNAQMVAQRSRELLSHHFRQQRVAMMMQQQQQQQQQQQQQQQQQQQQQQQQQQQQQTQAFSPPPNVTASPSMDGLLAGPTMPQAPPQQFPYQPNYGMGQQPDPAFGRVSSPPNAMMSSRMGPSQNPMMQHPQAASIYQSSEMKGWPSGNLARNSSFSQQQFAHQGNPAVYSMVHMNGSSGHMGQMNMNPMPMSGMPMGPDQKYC

[2] = test system: transactivating tegument protein VP16 (Human herpesvirus 1), Gal4-VP16 luciferase reporter; test: VP16 transactivation inhibitors, counter-screen for SRC3 inhibitor project, cell-based, luminescence, high throughput (AID 588794; in the data active = inhibition above about 30%); conditions: mammalian cells, VP16-driven luciferase reporter luminescence; at 3.6 µM; hits give high values
[3] = target: Nuclear receptor coactivator 1 (Homo sapiens) (UniProt Q15788); test: SRC1 coactivator transcriptional activity inhibitors, confirmation, cell-based, luminescence, quadruplicate (AID 588820;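 active = mean inhibition above 46.68%, the untreated control wells mean plus 3 SD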;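 also: 0% = DMSO wells and 100% = gossypol 36 µM treated wells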); conditions: HEK293 GAL4-SRC1 luciferase reporter, at 3.6 µM, hits give high values
Sequence of Nuclear receptor coactivator 1 (Homo sapiens) (Q15788 whole entry, looked up, the tested form may be a part): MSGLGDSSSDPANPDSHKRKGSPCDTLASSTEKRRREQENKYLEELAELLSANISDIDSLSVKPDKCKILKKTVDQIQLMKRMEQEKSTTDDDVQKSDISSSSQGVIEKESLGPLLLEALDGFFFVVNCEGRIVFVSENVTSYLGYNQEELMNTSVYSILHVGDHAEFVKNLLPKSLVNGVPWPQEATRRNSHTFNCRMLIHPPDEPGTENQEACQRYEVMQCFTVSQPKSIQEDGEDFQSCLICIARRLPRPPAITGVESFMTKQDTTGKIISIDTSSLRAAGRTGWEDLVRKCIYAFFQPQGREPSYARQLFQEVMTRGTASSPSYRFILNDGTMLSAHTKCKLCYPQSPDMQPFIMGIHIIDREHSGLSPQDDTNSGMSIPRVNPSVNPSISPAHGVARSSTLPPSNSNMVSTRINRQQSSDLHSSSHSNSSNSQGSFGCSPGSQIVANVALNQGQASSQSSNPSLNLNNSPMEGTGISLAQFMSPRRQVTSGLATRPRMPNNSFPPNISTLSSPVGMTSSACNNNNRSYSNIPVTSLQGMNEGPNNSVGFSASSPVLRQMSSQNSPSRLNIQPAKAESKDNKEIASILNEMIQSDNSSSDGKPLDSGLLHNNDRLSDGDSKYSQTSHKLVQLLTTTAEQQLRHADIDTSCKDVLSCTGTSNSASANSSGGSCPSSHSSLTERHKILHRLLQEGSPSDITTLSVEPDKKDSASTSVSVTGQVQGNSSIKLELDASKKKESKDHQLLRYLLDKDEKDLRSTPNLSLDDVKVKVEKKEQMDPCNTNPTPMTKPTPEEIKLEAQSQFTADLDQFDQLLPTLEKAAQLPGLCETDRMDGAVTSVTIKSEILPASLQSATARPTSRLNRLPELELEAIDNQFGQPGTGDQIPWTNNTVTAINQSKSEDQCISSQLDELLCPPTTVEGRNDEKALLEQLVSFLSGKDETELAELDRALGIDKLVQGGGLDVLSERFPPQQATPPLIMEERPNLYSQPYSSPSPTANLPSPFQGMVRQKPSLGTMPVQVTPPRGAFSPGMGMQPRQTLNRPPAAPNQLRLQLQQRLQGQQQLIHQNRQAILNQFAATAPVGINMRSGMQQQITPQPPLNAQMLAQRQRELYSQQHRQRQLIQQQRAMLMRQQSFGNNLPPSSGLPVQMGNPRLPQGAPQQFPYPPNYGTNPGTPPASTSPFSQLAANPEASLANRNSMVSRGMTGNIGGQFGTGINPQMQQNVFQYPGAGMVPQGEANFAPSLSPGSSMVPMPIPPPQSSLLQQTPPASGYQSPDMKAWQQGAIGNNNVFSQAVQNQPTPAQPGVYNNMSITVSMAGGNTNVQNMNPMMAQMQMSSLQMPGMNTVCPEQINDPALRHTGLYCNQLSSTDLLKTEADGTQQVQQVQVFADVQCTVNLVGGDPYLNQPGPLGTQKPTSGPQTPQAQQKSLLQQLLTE

[4] = VP16 transactivation inhibitors, counter-screen for SRC1 inhibitor project, cell-based, luminescence, high throughput (AID 588824; in the data active = inhibition above about 25%); conditions: cell-based VP16 transactivation luciferase luminescence; at 3.6 µM; hits give high values

Structure (SMILES) | inhibition [1] | inhibition [2] | inhibition [3] | inhibition [4]
CCOc1cc(Br)cc(/C=N/NC(=O)c2cccnc2)c1O | 33% (inactive) | 44.3% (active) | 27.3% (inactive) | 36.9% (active)
Cc1ccc(S(=O)(=O)N2CCOCC2)cc1NC(=O)CN1CCN(c2ccc(O)cc2)CC1 | 12.4% (inactive) | -1.58% (inactive) | -6.12% (inactive) | 11.1% (inactive)
NC(=O)N=Nc1c2[nH]c3ccccc3nc-2c2ccccc12 | -8.03% (inactive) | 45% (active) | -11.8% (inactive) | 48.8% (active)
O=C(Nc1ccc(N2CCN(C(=O)c3ccccc3F)CC2)cc1)c1cncc(Br)c1 | 64.7% (active) | 37.8% (active) | 34.5% (inactive) | 48% (active)
Cn1c(/C=C/c2ccc(Cl)cc2Cl)c([N+](=O)[O-])c(=O)n(C)c1=O | 62.2% (active) | 51.5% (active) | 47.2% (active) | 56.3% (active)
Cc1ccc2nc(-c3ccncc3)c(NC3CCCC3)n2c1 | 38.8% (inactive) | 29.2% (inactive) | 27.3% (inactive) | 25.7% (active)
Cc1nc2c(o1)C(=O)c1ccccc1C2=Nc1ccccc1 | 78.5% (active) | 94.3% (active) | 61.8% (active) | 79.1% (active)
O=C(Nc1ccc([N+](=O)[O-])cc1)Nc1ccc(OC(F)F)c(Cl)c1 | 22.9% (inactive) | 32.5% (active) | 10.3% (inactive) | 39.7% (active)
COc1ccc(-n2cc(-c3ccccc3)[n+]3c2CCCCC3)cc1 | 24.8% (inactive) | 22% (inactive) | 16.8% (inactive) | 27.7% (active)
Cc1nc(N)nc(N)c1-c1ccc(Cl)c(Cl)c1 | 58.5% (active) | 24.5% (inactive) | 54.2% (active) | 33.6% (active)
O=C(Nc1nc(-c2ccccc2)cs1)c1ccc(N2CCOCC2)c([N+](=O)[O-])c1 | 56.2% (active) | 61.4% (active) | 15.3% (inactive) | 64.8% (active)
Cc1cc(=O)[nH]c(NN=Cc2cc(Br)ccc2O)n1 | 76.2% (active) | 64% (active) | 51.2% (active) | 64.8% (active)
Cc1ccc(C2NC(=O)CCC2[N+](=O)[O-])cc1 (configuration not stated) | -3.62% (inactive) | -1.77% (inactive) | -9.25% (inactive) | -3.26% (inactive)
COc1cccc(/C=N/NC(=O)C(=O)Nc2ccccc2OC(F)(F)C(F)F)c1O | 36.3% (inactive) | 38% (active) | 33.3% (inactive) | 23.4% (inactive)
COc1cccc2c1C(=N)c1c(O)c3c(c(O)c1C2=O)CC(O)(C(C)=O)CC3OC1CC(N)C(O)C(C)O1 (configuration not stated) | 41.9% (inactive) | -33.3% (inactive) | 26.9% (inactive) | -29.4% (inactive)
O=c1[nH]c(=O)n(C2C[C@H](O)[C@@H](CO)O2)cc1C(F)(F)F (some centres not stated) | 45.7% (active) | 40% (active) | 54.4% (active) | 44.3% (active)
Cc1ccc(-c2nnn(CC(=O)N(Cc3cccs3)C(C(=O)NC3CCCC3)c3ccncc3)n2)cc1 (configuration not stated) | 58.2% (active) | 35.2% (active) | 48.4% (active) | 34.1% (active)
Cc1c2ccncc2cc2c1[nH]c1ccccc12 | 48.7% (active) | 33.5% (active) | 48.4% (active) | 19.9% (inactive)
Nc1ncnc(NCc2ccccc2)c1[N+](=O)[O-] | 38.8% (inactive) | 26.7% (inactive) | 38.1% (inactive) | 42.4% (active)
O=C(NNC1=Nc2cccc3cccc1c23)c1ccccc1Br | 19.4% (inactive) | 22.2% (inactive) | 14.2% (inactive) | 17.2% (inactive)
Cc1ccc(C)c(NC(=O)c2ccccc2NS(=O)(=O)c2cc([N+](=O)[O-])ccc2C)c1 | 20.5% (inactive) | 25.5% (inactive) | 21% (inactive) | 22% (inactive)
CCOC(=O)C(=Cc1ccccc1OC)C(=O)OCC | 27.3% (inactive) | 25.4% (inactive) | 9.25% (inactive) | 22.2% (inactive)
NC(=O)c1sc2nccc(Nc3ccccc3)c2c1N | 70.9% (active) | 47.7% (active) | 53.8% (active) | 39.8% (active)
CCCCC(=O)NC(c1ccc(C(C)C)cc1)c1ccc2cccnc2c1O (configuration not stated) | 62% (active) | 61.1% (active) | 58.2% (active) | 66% (active)
COC(=O)c1cc(Cl)cc(Cl)c1OS(=O)(=O)N(C)C | -11.6% (inactive) | -46.8% (inactive) | -212% (inactive) | -59.6% (inactive)
Cc1cn([C@@H](CCCCNC(=O)OC(C)(C)C)C(=O)NCCCCCCCCCCC(=O)N2CCN(C(=O)OC(C)(C)C)CC2)nn1 | 12.4% (inactive) | 25.6% (inactive) | 4.04% (inactive) | 41.8% (active)
COc1ccc(NC(=O)c2cc([N+](=O)[O-])ccc2O)cc1 | 42.1% (inactive) | 35.5% (active) | -37.7% (inactive) | 29.2% (active)

Structure (SMILES) | inhibition [1] | inhibition [2] | inhibition [3] | inhibition [4]
CC(=O)N(C)C1=C(N2CCOCC2)C(=O)c2ccccc2C1=O | -0.07% (inactive) | 35.7% (active) | 14.2% (inactive) | 21.9% (inactive)
CCOC(=O)C(=Cc1ccccc1)C(=O)c1ccccc1 | 21.3% (inactive) | 33.6% (active) | 10.6% (inactive) | 28.7% (active)
CC(C)(C)n1ncc2c(=O)n(CC(=O)OCc3ccccc3)cnc21 | 31.6% (inactive) | 17% (inactive) | -21.8% (inactive) | -23.3% (inactive)
CC(=O)NC(c1ccc(C)cc1)c1cc(Cl)c2cccnc2c1O (configuration not stated) | 26.4% (inactive) | 22.3% (inactive) | 36.4% (inactive) | 29.6% (active)
O=C(Nc1cccc(Cl)c1)Nc1nnc(-c2ccncc2)s1 | 40.1% (inactive) | 31.9% (active) | 28.5% (inactive) | 23.7% (inactive)
N=c1c2c(-c3ccccc3)c(-c3ccccc3)n(Cc3ccccc3)c2ncn1CCCO | 12% (inactive) | 53.2% (active) | 42.6% (inactive) | 51% (active)
O=C(Nc1cccnc1)c1ccc(C(=O)Nc2cccnc2)cc1 | 32.2% (inactive) | 19.1% (inactive) | 23.3% (inactive) | 20.4% (inactive)
Nc1ccn([C@@H]2O[C@H](CO)[C@@H](O)C2O)c(=O)n1 (some centres not stated) | 33.8% (inactive) | 30.9% (active) | 32.5% (inactive) | 19.4% (inactive)
CCc1ccc(-c2cc(C(F)(F)F)n3nc(C(=O)Nc4cnn(Cc5ccc(C)cc5)c4)cc3n2)s1 | 10.1% (inactive) | 9.55% (inactive) | -3.69% (inactive) | 7.47% (inactive)
Nc1ccc(Cn2ccc3c4c(N)nc(N)nc4ccc32)cc1 | 66.1% (active) | 32% (active) | 67.7% (active) | 36.9% (active)
Cn1c2c(c(=O)n(C)c1=O)C(C(F)(F)F)(C(F)(F)F)N=C(C1CCCCC1)N2 | 11.5% (inactive) | 20.6% (inactive) | 10.2% (inactive) | 12.8% (inactive)
CCN(CC)CCCNc1ccc2ncn3c4ccc(O)cc4c(=O)c1c23 | 16.5% (inactive) | 51.3% (active) | 47.9% (active) | 49.9% (active)
COc1ccc(-n2cnc3c(sc4nccc(N(C)C)c43)c2=O)cc1 | 40.1% (inactive) | 22.4% (inactive) | 33.3% (inactive) | 11.8% (inactive)
Cn1c(=N)n(CC(=O)c2ccc(Cl)c(Cl)c2)c2ccccc21 | -33.3% (inactive) | -30.2% (inactive) | -189% (inactive) | -61.4% (inactive)
Cc1c(Cl)c([N+](=O)[O-])nn1Cc1ccc(C(=O)N/N=C\c2cc(Cl)ccc2O)o1 | 57.4% (active) | 48.7% (active) | 55.5% (active) | 52.9% (active)
O=C(NC1CCCN(Cc2ccccc2F)C1)c1cccc(N2CCCC2=O)c1 (configuration not stated) | 3.31% (inactive) | -7.69% (inactive) | -4.75% (inactive) | -1.08% (inactive)
CCCCCCCCCCCCCCCC[n+]1cccc2ccccc21 | 44.9% (active) | 69.2% (active) | 39.9% (inactive) | 76% (active)
CN(C(=O)COC(=O)/C=C/c1cccc([N+](=O)[O-])c1)C1CCS(=O)(=O)C1 (configuration not stated) | 39.1% (inactive) | 32.4% (active) | 41.6% (inactive) | 29.5% (active)
O=C(Nc1cccc(S(=O)(=O)Nc2ccccc2Cl)c1)c1ccc(Cl)nc1 | -1.42% (inactive) | 27.7% (inactive) | 5.83% (inactive) | 32.2% (active)
O=C(Nc1c2ccccc2nc2ccccc12)C(Cl)(Cl)Cl | -27% (inactive) | 10.5% (inactive) | -35% (inactive) | 8.17% (inactive)
Cc1cc2[nH]c3ccccc3c2c(C)n1 | -0.94% (inactive) | 18.7% (inactive) | -3.38% (inactive) | 9.89% (inactive)
O=C(Nc1nc(-c2ccc(F)c(F)c2)cs1)c1ccc(OCC2CCCO2)cc1 (configuration not stated) | 7.06% (inactive) | 36% (active) | 5.41% (inactive) | 39.4% (active)
Cc1ccc(C(=O)CSc2cnc3ccccc3n2)cc1C | -16.1% (inactive) | -33% (inactive) | -96.7% (inactive) | -68.1% (inactive)
NC(=O)c1sc2nc3c(c(-c4ccco4)c2c1N)CCC3 | 53.9% (active) | 8.75% (inactive) | 52.9% (active) | 33.1% (active)
CC(C)(C)NC(=O)CSc1nc2ccc(NC(=O)CSc3nnnn3Cc3ccccc3)cc2s1 | 0.03% (inactive) | 28.7% (inactive) | 3.45% (inactive) | 26.4% (active)
Cc1cc(C)nc(/N=C(\N)Nc2ccc(-c3ccccc3)cc2)n1 | 9.37% (inactive) | 33.3% (active) | 21.7% (inactive) | 30.1% (active)
